# Shown are actives, neighbours in structure and some others; about 5.9% of the full set was active somewhere.
# GALK inh: qHTS Assay for Inhibitors of Human Galactokinase (GALK); 270,000 tested, 0.007% active; Purified GALK, Kinase-Glo residual ATP luminescence; Potency, µM (doses to about 57.5 µM), for the others: at the top dose activity change, negative = inhibition, hits mostly inhibitors; AID 1868, 2009; P51570; note: potency is the fitted concentration of half-maximal effect
# Target sequence (P51570 whole entry, looked up): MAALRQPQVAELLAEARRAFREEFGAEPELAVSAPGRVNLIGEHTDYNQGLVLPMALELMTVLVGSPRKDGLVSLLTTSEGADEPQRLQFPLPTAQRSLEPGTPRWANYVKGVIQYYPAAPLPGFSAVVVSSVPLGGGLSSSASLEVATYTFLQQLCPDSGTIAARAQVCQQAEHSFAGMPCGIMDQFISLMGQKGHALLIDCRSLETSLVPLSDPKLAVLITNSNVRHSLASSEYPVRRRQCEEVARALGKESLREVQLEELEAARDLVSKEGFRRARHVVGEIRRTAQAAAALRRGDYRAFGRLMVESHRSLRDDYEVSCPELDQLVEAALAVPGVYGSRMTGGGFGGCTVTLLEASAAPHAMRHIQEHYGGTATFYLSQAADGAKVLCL
#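 ATP-depletion format; final 35 uM ATP, 100 uM D-galactose, 5 nM enzyme; pH 8.0 HEPES/Mg2+ buffer; 60 min RT; luminescence read 10 min after detection reagent.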
# rTrxR1 inhibitor: qHTS Assay for Inhibitors of Mammalian Selenoprotein Thioredoxin Reductase 1 (TrxR1): qHTS. AID 588453, 2011. 390,000 tested, 1% active. recombinant rTrxR1, NADPH fluorescence consumption, selenite substrate. Potency, µM (doses to about 114 µM), for inactives: at the top dose activity change, negative = inhibition, hits mostly inhibitors; note: potency is the fitted concentration of half-maximal effect; nearly all actives have a fitted effect of over 65% in size
#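 Rat TrxR1 (90 nM in the dispensed reagent) was pre-reduced with 400 uM NADPH for 5 min at room temperature, then incubated with compound for 15 min. After 400 uM selenite was added, NADPH fluorescence (Ex 340/Em 450 nm) was followed for 8 min.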
# FBPA coupling cs: qHTS Assay for Inhibitors of Fructose-1,6-bisphosphate Aldolase from Giardia Lamblia: Coupling assay counterscreen | coupling enzyme system counterscreen, AmpLite Red fluorescence | activity change, negative = inhibition, % at 58.2 µM, hits read low | 290,000 tested, 0.67% active; in the data active = activity change below about -30%
#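 Compounds tested against the coupling enzymes alone at 57.5 uM final; readout was AmpLite Red fluorescence (525/598 nm) after 20 min at RT.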
# Gal4-VP16 FLuc: VP16 counterscreen qHTS for inhibitors of ROR gamma transcriptional activity. Drosophila S2 Gal4-VP16 UAS-luciferase, luminescence, 20 h. Potency, µM (highest dose often 53.6 µM), for inactives: at the highest dose activity, negative = inhibition, actives largely listed as inhibitors. AID 2546, 2010. 310,000 tested, 3.5% active;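 note: Gal4-VP16 expression switched on by copper sulfate through the metallothionein promoter; potency is the fitted concentration of half-maximal effect; nearly all actives have a fitted effect of over 50% in size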
# TrxR1 substrate: qHTS Assay for Substrates of Mammalian Selenoprotein Thioredoxin Reductase 1 (TrxR1): qHTS; Thioredoxin reductase 1, cytoplasmic (Rattus norvegicus), O89049; purified TrxR1 substrate turnover, NADPH consumption readout; Potency, µM (top dose mostly 114 µM), for inactives: at the highest dose activity change, negative = substrate turnover; 390,000 tested, 0.01% active; note: potency is the fitted concentration of half-maximal effect; nearly all actives have a fitted effect of over 50% in size
#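 Rat TrxR1, dispensed at 90 nM, was prereduced with 400 uM NADPH (final) for 5 min at ~22 deg C, then incubated with compound 15 min before 400 uM selenite. A first-read NADPH fluorescence drop versus no-compound background flagged substrates.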
# RORgamma inh: qHTS for inhibitors of ROR gamma transcriptional activity | Nuclear receptor ROR-gamma (Mus musculus), P51450 | Drosophila S2 Gal4-RORgamma UAS-luciferase reporter, 20 h | 310,000 tested, 5.4% active | Potency, µM (doses to about 53.6 µM), for inactives: at the highest dose activity change, negative = inhibition, actives largely listed as inhibitors | AID 2551, 2010; note: potency is the fitted concentration of half-maximal effect; nearly all actives have a fitted effect of over 60% in size
#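 A Gal4/UAS one-hybrid system in insect cells: metallothionein-promoter Gal4–ROR gamma fusion plus Photinus luciferase reporter. Copper sulfate 700 uM final, 20 hr ambient incubation, luminescent detection after 10 min with reagent.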
# Active calls of the source: *; ? = inconclusive; . = not tested or not shown; [ ] = another dose, or the depositor's remark. Unless noted, calls come from the whole dose curve; as a rule, active = well fitted curve in the direction sought with a large enough effect; inconclusive = small, poorly fitted or top-dose-only effect, or another doubt; inactive = no such curve, though single readings can be large; an effect the other way counts as inactive or inconclusive. % is set by controls: 0 for no effect and ±100 for the full control effect.
SMILES,GALK inh,rTrxR1 inhibitor,FBPA coupling cs,Gal4-VP16 FLuc,TrxR1 substrate,RORgamma inh
CCSc1ccc([C@@H]2[C@H]3C(=O)N(CC)C(=O)[C@H]3[C@]3(C(=O)OC)CCCCN23)cc1OC,.,?,.,.,-3%,.
NNc1nc(Nc2ccccc2)nc(N2CCCCC2)n1,1%,6%,0,7.1µM*,-10%,5µM*
COc1cc2[nH]c(=S)nc(NCCc3ccc(S(N)(=O)=O)cc3)c2cc1OC,-1%,?,-2,-13%,1%,0%
CCCCc1ccc(C(=O)COC(=O)c2ccc3nc(C)c(C)nc3c2)cc1,.,16%,.,.,-9%,.
Cc1ccc(OCC(=O)Nc2ccccc2F)cc1C,-2%,22%[57.1 µM],1,-1%,2%[57.1 µM],0%
CCc1c(C)c(C#N)c2nc3ccccc3n2c1Cl,-3%,.,5,7%,.,2.8µM*
CN(C)c1ccc(-n2cccc2/C=C/[N+](=O)[O-])cc1,3%,-66%,1,-6%[10 µM],-14%[57.1 µM],11µM*
C/C(CC(=O)Nc1ccccn1)=N\NC(=O)c1ccccc1O,1%,5%,0,?,-4%,-26%
Nc1nnc(SCc2cc3c(cc2Cl)OCO3)s1,1%,-13%,3,2%,-4%,12%
CCOC(=O)Cc1c(C)nc2c(-c3ccccc3)c(-c3ccccc3)[nH]n2c1=O,5%,1%,3,?,42%,13µM*
O=[N+]([O-])c1cc([N+](=O)[O-])c(Oc2cccc(Cl)c2Cl)cc1NN1CCCCC1,.,-17%,1,7%,-4%,27%
O=C(CCc1ccccc1)NC(=S)Nc1cc(C(F)(F)F)ccc1N1CCOCC1,0%,?,-9,?,-8%,7.1µM*
Cc1ccc(S(=O)(=O)/C=C/C#N)cc1,.,0.95µM*,1,0.56µM*,21%[57.1 µM],1.1µM*
CN1C(=O)c2ccccc2Sc2ccc(NC(=O)COc3ccc(Cl)cc3)cc21,.,14%[57.1 µM],.,.,-6%[57.1 µM],.
CCc1ccccc1N(CC(=O)NCCc1ccccc1)C(=O)CCC(=O)Nc1ccccn1,1%,1%[57.1 µM],1,-5%,1%[57.1 µM],?
COC(=O)c1ccc(NC(=O)c2cc(-c3ccncc3)nc3ccccc23)cc1,.,19%,.,.,5%,.
CCc1ccccc1NC(=S)N(CCN1CCCCC1)Cc1ccco1,6%,30%[57.1 µM],3,-7%,9%[57.1 µM],11µM*
Cc1ccn2c(NCc3ccccc3)c(-c3cccs3)nc2c1,-1%,14%[57.1 µM],-2,?,-12%[57.1 µM],14µM*
N#Cc1ccccc1NC(=O)CSc1nnc(-c2ccccc2O)n1-c1ccccc1,-2%,18%,1,?,4%,13µM*
CC(c1ccccc1)C1CC(=O)N(c2cc(Cl)ccn2)C1=O (stereo not drawn),4%,5%[57.1 µM],4,-6%,-5%[57.1 µM],14%
Oc1ccc2ccccc2c1/C=N/n1cnnc1,-1%,0%,2,2%,-1%,-6%
O=C(/C=C/c1ccco1)NC(=S)Nc1cc(-c2nc3ccccc3s2)ccc1Cl,1%,50µM*,-5,1µM*,-9%,0.63µM*
O=c1c(-c2cc(F)cc(F)c2)nc2cnc(N3CCOCC3)nc2n1Cc1cccs1,.,.,1,2%,.,-22%
C=CCOc1c(Cl)cc(CNn2cn[nH]c2=S)cc1OC,2%,-27%,2,?,0%,8.9µM*
CC(=O)N1c2ccccc2C(CBr)=CC1(C)C,-3%,-20%[57.1 µM],-3,-1%,10%,-12%
SMILES,GALK inh,rTrxR1 inhibitor,FBPA coupling cs,Gal4-VP16 FLuc,TrxR1 substrate,RORgamma inh
COc1cc(CNC(=O)C2CCCN2S(=O)(=O)c2ccccc2)cc(OC)c1OC (stereo not drawn),-2%,19%,-2,-5%,-1%,-18%
CCOC(=O)c1ccc(NC(=O)c2nc[nH]c2C(=O)NCCCCCNC(=O)OC(C)(C)C)cc1,5%,-9%,2,?,13%[57.1 µM],11µM*
CN(Cc1ccccc1)Cc1nc2scc(-c3ccccc3)c2c(=O)[nH]1,10%,1%,0,?,-2%,3.2µM*
COc1ccc(C(=O)COC(=O)c2ccc(OC)c(OC)c2)cc1OC,0%,-15%,-1,2%,-14%,-12%
CCC(=O)Oc1ccc(C/C(=N\O)c2ccc(O)cc2O)o1,-1%,10µM*,-4,?,10%,2.2µM*
CCNC(=S)N/N=C/c1cccs1,-3%,?,-1,1.4µM*,-17%,0.79µM*
COc1ccc(C(C)(C)C)cc1NC(=O)c1ccoc1C,1%,11%,2,?,-4%[57.1 µM],2.2µM*
COc1ccc(C(=O)N2CCC3(CC2)CCN(c2ccccc2)CC3)cc1,.,.,6,-7%,.,?
COc1ccc(NC(=S)NCCCCCC(=O)C[N+](=O)[O-])cc1,0%,-8%,4,?,-1%,4.5µM*
CC1CCN(C(=O)COc2coc(CN3CCc4ccccc43)cc2=O)CC1,.,7%,.,.,-1%,.
CCN(CC)S(=O)(=O)c1ccc(N/N=C/c2ccc(O)cc2O)nc1,2%,-19%,-1,?,-15%,14µM*
O=C(N/N=C/c1cccnc1)c1cc(-c2ccccc2OCc2ccccc2)n[nH]1,6%,8%[57.1 µM],-1,-15%,-5%[57.1 µM],-12%
COC(=O)c1ccc(OCC(=O)c2ccc(O)cc2O)cc1,-1%,4%,6,0.89µM*,-5%,0.079µM*
CCN(CC(=O)Nc1ccc(N2CCOCC2)cc1)CC(=O)NC(C)(C)C,0%,0%,1,9%,-5%,-23%
Cc1ccc(Nc2nnc(SC/C(O)=C(\C#N)c3nc4ccccc4[nH]3)s2)c(C)c1,-7%,-13%,1,?,-1%,?
S=C1NC2=C(C(c3ccc(Br)cc3)N1)N1CCC2CC1 (stereo not drawn),.,25%[57.1 µM],6,-7%,-16%[57.1 µM],8.9µM*
Cc1cc(C(=O)N/N=C/c2cc(N=Nc3ccccc3)ccc2O)n[nH]1,0%,-5%,-1,11µM*,-7%,10µM*
O=CN1CCN(C(=S)NC(=O)c2ccc(Cl)cc2)CC1,-4%,-9%,1,.,8%,.
CCn1cc(C(=O)NC(=S)Nc2ccccc2[N+](=O)[O-])cn1,5%,-25%,.,?,6%,?
CCOC(=O)c1ccc(CN(Cc2ccc(OC)cc2)S(=O)(=O)c2cccc(C(F)(F)F)c2)cc1,.,37%[57.1 µM],.,.,3%[57.1 µM],.
Cc1nnc(N(C(=O)c2cnccn2)c2ccccc2)s1,0%,-11%,0,3%,12%[57.1 µM],-23%

# Assay outcomes (PubChem)
